According to PubChem BioAssay (NCI):
The panel holds about 83,000 compounds, 20% with a hit somewhere; the sample as a whole holds those more often.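 Method: cells in 96-well plates; compound added at one concentration; 48 h incubation; percent growth measured; values under 10 scored active.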 Values without a mark were called inactive. Calls of active or inactive are those of the source.

How the values were obtained:
Assay in all cases: NCI-60 one-dose screen, 48 h (100 = growth as untreated, 0 = no growth, -100 = all killed)
Settings in all cases: 10 µM unless noted
HT29 colon = tested on: HT29 colon
SNB-75 CNS = tested on: SNB-75 CNS
SNB-19 CNS = tested on: SNB-19 CNS
U251 CNS = tested on: U251 CNS
PC-3 prostate = tested on: PC-3 prostate
SK-MEL-5 melanoma = tested on: SK-MEL-5 melanoma
LOX IMVI melanoma = tested on: LOX IMVI melanoma
SK-MEL-28 melanoma = tested on: SK-MEL-28 melanoma
UACC-62 melanoma = tested on: UACC-62 melanoma

| SMILES | growth (HT29 colon) | growth (SNB-75 CNS) | growth (SNB-19 CNS) | growth (U251 CNS) | growth (PC-3 prostate) | growth (SK-MEL-5 melanoma) | growth (LOX IMVI melanoma) | growth (SK-MEL-28 melanoma) | growth (UACC-62 melanoma) |
| --- | --- | --- | --- | --- | --- | --- | --- | --- | --- |
| O=C(Nc1ccc(I)cc1)c1cc([N+](=O)[O-])ccc1O | 48.7% | 57% | 35.4% | 31.1% | 15.3% | -0.402% (active) | 20.2% | 16.4% | – |
| N=C(N)c1ccc(-c2ccc(-c3ccc(Cl)cc3)o2)nc1 | – | -97.8% (active) | -87.2% (active) | -98.1% (active) | -90% (active) | -98.8% (active) | -90.4% (active) | -94.2% (active) | -96.8% (active) |
| CCN(C(=O)c1cc2ccccc2[nH]1)[C@H]1CCC[C@@H](NCc2ccc(OC)cc2)C1 | 76.2% | 80.6% | 91.3% | – | 88.5% | 91.2% | 89% | 98.3% | 95.6% |
| Nc1nc(-c2ccccc2)cs1 | 100% | 84.3% | 105% | 98.9% | 98.1% | 102% | 97.9% | 109% | – |
| O=C(c1ccccc1)C(Cl)C(Cl)c1ccccc1 (stereo unspecified) | 20.4% | 70.7% | 92% | 78% | 83% | 88.8% | -64.9% (active) | 67.3% | 0.557% (active) |
| COC(=O)[C@H]1[C@H](OC)[C@@H](OC(=O)/C=C/c2ccncc2)CC2CN3CCc4c([nH]c5cc(OC)ccc45)[C@@H]3C[C@@H]21 (stereo partly specified) | 68.9% | 48.6% | 84.1% | 67.1% | 56% | 89.6% | 50.4% | 94.5% | 43.8% |
| CC(C)(C)c1ccc(S(=O)(=O)Oc2ccc3c4c(c(=O)oc3c2)CCCCC4)cc1 | 15.8% | 39.1% | 82% | 54.3% | 32.9% | -3.23% (active) | 43.2% | 39.4% | 30.3% |
| CNC(=O)c1cc(Oc2ccc3c(c2)sc2nc(-c4ccc(Cl)cc4)cn23)ccn1 | 105% | 47.9% | 54% | 69.5% | 78.8% | 87.4% | 87.4% | 104% | – |
| O=S(=O)(NCCCNc1nccc(-c2c(-c3ccccc3)nc3sccn23)n1)c1ccc(F)cc1 | 29% | 44% | 75.1% | 46.4% | 60.6% | 14.3% | 23.7% | 56.3% | 23.1% |
| Cc1ccc2c(c1)ncn2-c1ncnc2c1CC(C)c1ccccc1N2C (stereo unspecified) | 0.836% (active) | 43.9% | 37.6% | 12.1% | 20.9% | – | 20.8% | 44.4% | – |
| COc1cc(C2C=C(C)N=C3SC=CN32)cc(OC)c1OC (stereo unspecified) | 110% | 94.7% | 107% | 103% | 94.5% | 106% | 97.8% | 109% | 107% |
| COc1ccc(/C=N/NC(=O)Cn2c(Cc3cccc4ccccc34)nc3ccccc32)cc1 | 108% | 102% | 92.2% | 99.7% | 83.2% | 96.1% | 88.3% | 109% | – |
| CC(=O)Nc1nc(C(=O)N2N=C(C)/C(=C/c3ccc(Cl)cc3)C2=O)cs1 | 108% | 98.3% | 104% | 101% | 98% | – | 101% | 110% | – |
| Cn1c(-c2nonc2NC(=O)c2ccc(F)cc2)nc2ccccc21 | 101% | 100% | 110% | 108% | 101% | 97.2% | 97.8% | 110% | 108% |
| CC[C@H](C)[C@@H]1NC(=O)[C@H]([C@@H](C)O)NC(=O)C(Cc2ccccc2)NC(=O)[C@@H]2CCCN2C(=O)C(C(C)C)NC(=O)C(Cc2ccccc2)NC(=O)CNC(=O)[C@@H]2CCCN2C1=O (stereo partly specified) | 76.2% | 54.3% | 73.6% | 67% | -0.594% (active) | 64.8% | 88.7% | 76.4% | 65.6% |
| COc1cccc(NC(=O)c2sc3nc4c(cc3c2N)CCCC4)c1 | 41.5% | 18.2% | 39.4% | 19.8% | 19.2% | 26.3% | 40.5% | 48.9% | 33.2% |
| CCCn1c(=S)sc2c(Cl)nc(C)nc21 | 84% | 8.62% (active) | 93.5% | 79% | 100% | 108% | -78.5% (active) | 102% | 54.7% |
| CCN(Cc1ccccc1)c1ccc(SC#N)cc1 | 70.5% | 83.1% | 90.7% | 81.5% | 30.5% | 93.8% | 49.2% | 86.7% | 90.4% |
| c1cncc(CNc2ccccc2-c2nnc(Nc3ccc4c(c3)OCCO4)o2)c1 | – | 33.1% | 38.1% | 30.8% | 36.5% | -9.92% (active) | 27.1% | 68.9% | 39.8% |
| CC/C=C\C/C=C\C[C@H]1C/C=C2/C(=O)C=C[C@H]2C/C=C\CCC(=O)O1 | -16.5% (active) | 62% | 40.6% | 2.71% (active) | -18.9% (active) | -58.4% (active) | -68.4% (active) | -1.61% (active) | -43.6% (active) |
| COc1ccc(OC)c(/C=C2\Oc3cc(OCCN4CCCC4)ccc3C2=O)c1 | 23.8% | 95.7% | 94.3% | 89.5% | 91.5% | – | 90.3% | 101% | 100% |
| CC1Cc2c(N(C)C)ncnc2N(C)c2ccc(O)cc21 (stereo unspecified) | 97.8% | 72.9% | 83.1% | 78.9% | 72.9% | 82.9% | 86.2% | 98.6% | 81.2% |
| C=CCc1cc(Cl)cc2c(OC(C)=O)c(C(C)=O)c(-c3ccccc3)nc12 | 112% | 85.6% | 112% | 105% | 96% | 105% | 97.3% | 116% | 101% |
| O=C1C2=C(C(=O)c3c(O)ccc(O)c31)N(c1cccnc1)Cc1ccccc1O2 | -60.4% (active) | 22.1% | 5.25% (active) | 2.04% (active) | -31.7% (active) | 11.4% | -64.6% (active) | -72% (active) | -76.5% (active) |
| Cn1cc(C=O)c2ccccc21 | 100% | 80% | 100% | – | 83.4% | 99.4% | 88.4% | 109% | 106% |
| COc1ccc(-c2nc(-c3ccccc3)c(-c3ccccc3)n2C2CC2)cc1OC1CCCCC1 | 49.2% | 56.3% | 83.7% | – | 43.4% | 36% | 45.6% | 77.7% | 60.8% |
| CC(Br)C(O)c1cc2c(cc1Br)OCO2 (stereo unspecified) | 114% | 88% | 112% | 102% | 98.6% | 102% | 93.2% | 108% | – |
| COc1ccc(/C=C/c2nc(N3CCOCC3)c3cc(F)c(F)cc3n2)cc1OC | 42.4% | 54.8% | 45.3% | 41.5% | 8.26% (active) | -18.1% (active) | 36.4% | 52.4% | 41.1% |
| COc1ccc(/C=C\c2cc(OC)c(OC)c(OC)c2)c(NS(=O)(=O)c2ccc(C(C)(C)C)cc2)c1O | 33% | 31.9% | 46.1% | 24.3% | 34.5% | -19.2% (active) | 17% | 53.7% | 39.1% |
